Results as given in PubChem BioAssay AID1159580 (chemical genetic matrix, 2015).
The whole screen tested about 5,500 compounds, of which about 2,000 (36%) were called active. Roughly 18% stayed inconclusive and do not appear here. No stated cut-off is given here; in the data, active means normalized growth mostly below about 0.91 (no sharp cut-off); inconclusive means no clear call, values can overlap the other calls; inactive means mostly above about 0.92. The list shows a part of the results.

Assay: chemical genetic growth profiling, strain panel (AID 1159580);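 further: tested at 20 µM; growth read once vehicle control cultures reached saturation at 30 °C; 1 = growth at the plate median or of vehicle wells; lower values mean less growth of the strain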
Conditions: growth OD

Measured: normalized growth

CCCCC(=O)N(Cc1ccc(-c2ccccc2-c2nn[nH]n2)cc1)[C@H](C(=O)O)C(C)C
inactive: S. cerevisiae deletion strains, locus YJR066W, strain TOR1, hits give low values 0.959 | S. cerevisiae deletion strains, locus YJR075W, strain HOC1, hits give low values 1 | S. cerevisiae deletion strains, locus YKL009W, strain mrt4, hits give low values 0.968 | S. cerevisiae deletion strains, locus YKL068W, hits give low values 0.964 | S. cerevisiae deletion strains, locus YKL085W, strain MDH1 (second series), hits give low values 0.959 | S. cerevisiae deletion strains, locus YKL085W, strain MDH1, hits give low values 0.959 | S. cerevisiae deletion strains, locus YKL160W, strain elf1, hits give low values 1.01 | S. cerevisiae deletion strains, locus YKL190W, strain CNB1, hits give low values 0.986 | S. cerevisiae deletion strains, locus YKR001C, strain vps1, hits give low values 0.987 | S. cerevisiae deletion strains, locus YKR026C, strain gcn3, hits give low values 0.985 | S. cerevisiae deletion strains, locus YKR091W, strain srl3, hits give low values 0.981 | S. cerevisiae deletion strains, locus YLL001W, strain dnm1, hits give low values 0.993 | S. cerevisiae deletion strains, locus YLL026W, hits give low values 0.998 | S. cerevisiae deletion strains, locus YLL041C, strain sdh2, hits give low values 1 | S. cerevisiae deletion strains, locus YLR027C, strain aat2, hits give low values 0.999 | S. cerevisiae deletion strains, locus YLR039C, strain RIC1, hits give low values 0.963 | S. cerevisiae deletion strains, locus YLR058C, strain SHM2, hits give low values 1 | S. cerevisiae deletion strains, locus YLR102C, strain apc9, hits give low values 0.975 | S. cerevisiae deletion strains, locus YLR113W, strain HOG1, hits give low values 0.987 | S. cerevisiae deletion strains, locus YLR221C, strain rsa3, hits give low values 0.977 | S. cerevisiae deletion strains, locus YLR258W, strain gsy2, hits give low values 0.989 | S. cerevisiae deletion strains, locus YLR262C, strain YPT6 (second series), hits give low values 1 | S. cerevisiae deletion strains, locus YLR262C, strain YPT6, hits give low values 0.981 | S. cerevisiae deletion strains, locus YLR268W, strain sec22, hits give low values 0.977 | S. cerevisiae deletion strains, locus YLR320W, strain mms22, hits give low values 0.993 | S. cerevisiae deletion strains, locus YLR330W, strain CHS5, hits give low values 0.99 | S. cerevisiae deletion strains, locus YLR342W, strain FKS1 (second series), hits give low values 1.01 | S. cerevisiae deletion strains, locus YLR342W, strain FKS1, hits give low values 1.02 | S. cerevisiae deletion strains, locus YLR357W, strain rsc2, hits give low values 0.976 | S. cerevisiae deletion strains, locus YLR370C, strain arc18, hits give low values 1 | S. cerevisiae deletion strains, locus YLR371W, strain rom2, hits give low values 0.977 | S. cerevisiae deletion strains, locus YLR384C, strain iki3, hits give low values 1.01 | S. cerevisiae deletion strains, locus YLR418C, strain cdc73, hits give low values 0.989 | S. cerevisiae deletion strains, locus YML016C, strain PPZ1, hits give low values 0.994 | S. cerevisiae deletion strains, locus YML032C, strain rad52, hits give low values 0.985 | S. cerevisiae deletion strains, locus YML120C, strain ndi1, hits give low values 0.981 | S. cerevisiae deletion strains, locus YML124C, strain tub3, hits give low values 0.985 | S. cerevisiae deletion strains, locus YMR058W, strain fet3, hits give low values 0.982 | S. cerevisiae deletion strains, locus YMR078C, strain ctf18, hits give low values 0.995 | S. cerevisiae deletion strains, locus YMR125W, strain sto1, hits give low values 0.932 | S. cerevisiae deletion strains, locus YMR129W, hits give low values 0.983 | S. cerevisiae deletion strains, locus YMR205C, strain PFK2, hits give low values 0.994 | S. cerevisiae deletion strains, locus YMR223W, strain ubp8, hits give low values 0.994 | S. cerevisiae deletion strains, locus YMR231W, strain pep5, hits give low values 1 | S. cerevisiae deletion strains, locus YMR263W, strain SAP30, hits give low values 0.975 | S. cerevisiae deletion strains, locus YMR307W, strain GAS1, hits give low values 1.04 | S. cerevisiae deletion strains, locus YNL067W, strain RPL9B, hits give low values 0.985 | S. cerevisiae deletion strains, locus YNL071W, strain lat1, hits give low values 0.991 | S. cerevisiae deletion strains, locus YNL128W, strain TEP1, hits give low values 0.969 | S. cerevisiae deletion strains, locus YNL153C, strain GIM3, hits give low values 0.991 | S. cerevisiae deletion strains, locus YNL183C, strain NPR1, hits give low values 0.956 | S. cerevisiae deletion strains, locus YNL209W, strain ssb2, hits give low values 0.989 | S. cerevisiae deletion strains, locus YNL233W, strain BNI4, hits give low values 0.995 | S. cerevisiae deletion strains, locus YNL248C, strain rpa49, hits give low values 0.947 | S. cerevisiae deletion strains, locus YNL250W, strain rad50, hits give low values 0.944 | S. cerevisiae deletion strains, locus YNL271C, strain bni1, hits give low values 0.98 | S. cerevisiae deletion strains, locus YNL298W, strain CLA4, hits give low values 0.971 | S. cerevisiae deletion strains, locus YNL307C, strain MCK1, hits give low values 0.98 | S. cerevisiae deletion strains, locus YNL322C, strain KRE1 (second series), hits give low values 0.988 | S. cerevisiae deletion strains, locus YNL322C, strain KRE1, hits give low values 0.981 | S. cerevisiae deletion strains, locus YNR049C, strain mso1, hits give low values 0.965 | S. cerevisiae deletion strains, locus YNR052C, strain pop2, hits give low values 0.991 | S. cerevisiae deletion strains, locus YOL006C, strain TOP1, hits give low values 1.01 | S. cerevisiae deletion strains, locus YOL012C, strain htz1 1.43 | S. cerevisiae deletion strains, locus YOL147C, strain pex11, hits give low values 0.98 | S. cerevisiae deletion strains, locus YOR001W, strain rrp6, hits give low values 0.988 | S. cerevisiae deletion strains, locus YOR061W, strain CKA2, hits give low values 0.985 | S. cerevisiae deletion strains, locus YOR069W, strain VPS5, hits give low values 0.989 | S. cerevisiae deletion strains, locus YOR070C, strain gyp1, hits give low values 0.994 | S. cerevisiae deletion strains, locus YOR080W, strain dia2, hits give low values 0.988 | S. cerevisiae deletion strains, locus YOR083W, strain WHI5, hits give low values 1.01 | S. cerevisiae deletion strains, locus YOR106W, strain vam3, hits give low values 0.998 | S. cerevisiae deletion strains, locus YOR136W, strain idh2, hits give low values 0.991 | S. cerevisiae deletion strains, locus YOR144C, strain elg1, hits give low values 0.988 | S. cerevisiae deletion strains, locus YOR231W, strain MKK1, hits give low values 0.963 | S. cerevisiae deletion strains, locus YOR265W, strain rbl2, hits give low values 0.999 | S. cerevisiae deletion strains, locus YOR270C, strain vph1, hits give low values 0.997 | S. cerevisiae deletion strains, locus YOR290C, strain snf2, hits give low values 0.962 | S. cerevisiae deletion strains, locus YOR316C, strain cot1, hits give low values 0.98 | S. cerevisiae deletion strains, locus YPL051W, strain arl3, hits give low values 1.01 | S. cerevisiae deletion strains, locus YPL055C, strain LGE1, hits give low values 0.974 | S. cerevisiae deletion strains, locus YPL078C, strain atp4, hits give low values 0.989 | S. cerevisiae deletion strains, locus YPL106C, strain sse1, hits give low values 0.956 | S. cerevisiae deletion strains, locus YPL240C, strain hsp82, hits give low values 1 | S. cerevisiae deletion strains, locus YPL241C, strain CIN2, hits give low values 0.991 | S. cerevisiae deletion strains, locus YPL256C, strain CLN2, hits give low values 0.908 | S. cerevisiae deletion strains, locus YPR119W, strain clb2, hits give low values 0.991 | S. cerevisiae deletion strains, locus YPR141C, strain kar3, hits give low values 0.963 | S. cerevisiae deletion strains, locus YPR163C, strain tif3, hits give low values 0.978 | S. cerevisiae deletion strains, locus YPR167C, strain met16, hits give low values 0.976 | S. cerevisiae deletion strains, strain wtn01, hits give low values 0.96 | S. cerevisiae strains, strain wild type, hits give low values 0.973
